Assay [1] has as its system Wnt5a (protein binding on small-molecule microarray). Briefly: small molecules binding Wnt5a protein – biophysical, small-molecule microarray, 635/667 nm fluorescence, primary screen (AID 1142).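 Further: fluorescence read at 667 nm with signal to noise per printed feature.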 Particulars: 635 nm fluorescence, higher = more signal.
Assay [2] in a line: ATP-based viability of Huh7 replicon cells – cell-based, CellTiter-Glo luminescence, basal, 48 h, cytotoxicity control for HCV replication inhibitor project, primary screen (AID 1143).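 Further: Huh7 hepatoma cells carrying a hepatitis C replication reporter with no stimulus; test concentration not given here.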 The following applies: higher = more signal, called active from +8 up or from −8 down. Background: A replicon is a self-replicating genome or part of one, used to study replication in cells.
Assay [3] is described as follows: Pseudomonas biofilm growth suppression – PAO1 strain, BacTiter-Glo luminescence, LB-PBS, primary screen (AID 1144). The following applies: P. aeruginosa PAO1 biofilm, 12 h, higher = more signal.
The nature of assay [4]: basal CRE-LacZ reporter activity in PC12 – cell-based, unstimulated, primary screen (AID 1145). The following applies: no forskolin, luminescence, 4.5 h, higher = more signal, called active from +8 up or from −8 down.
Assay [5] can be described thus: forskolin-driven CRE-LacZ activity in PC12 – cell-based, CRE-LacZ reporter, forskolin-stimulated, primary screen (AID 1146).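 Further: PC12 cells with 6xCRE LacZ reporter stimulated by forskolin 10 µM; beta-galactosidase reporter signal reflecting CREB driven transcription.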 The following applies: luminescence, 4.5 h, higher = more signal, called active from +8 up or from −8 down.
The target in assay [6] is Streptavidin (Streptomyces avidinii) (UniProt P22629). Briefly: compounds binding control protein streptavidin – biophysical, small-molecule microarray, 635/667 nm fluorescence, artefact control for SMM compound annotation, primary screen (AID 1147).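 Further: signal reflects streptavidin binding to arrayed compounds as a control protein.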 The following applies: higher = more signal.
Assay [7] is described as follows: probe aInhba binding on compound microarray – biochemical, small-molecule microarray, 635/667 nm fluorescence, primary screen (AID 1148).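 Further: score merges 667nm spot fluorescence with signal-to-noise for antibody binding to printed compounds.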 Particulars: higher = more signal.
The target of assay [8] is Torsin-1A (Homo sapiens) (UniProt O14656). Kind of assay: TOR1A wild-type binding on microarray – cell lysate, small-molecule microarray, lysate, 635/667 nm, primary screen (AID 1149). The following applies: COS7 hTOR1A-WT lysate, 635 nm fluorescence, higher = more signal.
Assay [9] shares this target. Briefly: torsin A mutant lysate binding on microarrays – cell lysate, small-molecule microarray, COS7 lysate, 635/667 nm fluorescence, primary screen (AID 1150).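 Further: score pools 667 nm emission and signal to noise measuring lysate protein binding.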 Particulars: COS7 hTOR1A mutant lysate, 635 nm fluorescence, higher = more signal.
The test system of assay [10] is Sonic hedgehog protein (Shh). Briefly: Sonic hedgehog microarray binding compounds – biochemical, small-molecule microarray, 635/667 nm fluorescence, primary screen (AID 1151).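 Further: Shh protein binding to compounds spotted on small-molecule microarray slides; score combines spot fluorescence intensity with signal-to-noise across triplicate slides.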 The following applies: 635 nm fluorescence, higher = more signal.

The structures appear in SMILES notation. Active and inactive are the calls of the source. Unless noted, how the calls were made is not given here.

Sequence of Torsin-1A (Homo sapiens) (O14656 whole entry, looked up): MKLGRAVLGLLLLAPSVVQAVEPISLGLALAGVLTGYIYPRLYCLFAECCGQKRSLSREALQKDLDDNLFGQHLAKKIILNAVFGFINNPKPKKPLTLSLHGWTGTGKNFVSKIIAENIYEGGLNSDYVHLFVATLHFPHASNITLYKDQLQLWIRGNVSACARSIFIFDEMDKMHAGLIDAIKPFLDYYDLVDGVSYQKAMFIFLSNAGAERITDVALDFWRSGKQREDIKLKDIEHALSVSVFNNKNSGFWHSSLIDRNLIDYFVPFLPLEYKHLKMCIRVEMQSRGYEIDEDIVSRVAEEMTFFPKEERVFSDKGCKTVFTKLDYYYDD
Sequence of Streptavidin (Streptomyces avidinii) (P22629 whole entry, looked up): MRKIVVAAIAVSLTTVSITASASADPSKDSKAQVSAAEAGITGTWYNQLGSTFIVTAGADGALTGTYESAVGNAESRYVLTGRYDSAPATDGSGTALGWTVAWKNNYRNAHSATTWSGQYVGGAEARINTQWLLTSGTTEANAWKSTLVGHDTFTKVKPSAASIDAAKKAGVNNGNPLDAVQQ

In the case of `CCOC(=O)[C@H](Cc1ccccc1)NC(=O)CCC1CC(OC(=O)NCc2cccc3ccccc23)CC2(CCCC(COC(=O)NCc3cccc(C(F)(F)F)c3)O2)O1` (stereo not given in full), the composite z-score in assay [1] was -0.0693; in assay [6], 0.339; in assay [7], -0.0375; with Torsin-1A (Homo sapiens) [8], -0.347; in the assay with Torsin-1A (Homo sapiens) [9], -0.385; in assay [10] it was 0.0624. Moreover, the z-score was -0.816 (inactive) in assay [2], -0.641 (inactive) in assay [3], 4.81 (inactive) in assay [4] and -0.0734 (inactive) in assay [5].
As for `COC(=O)[C@H](C)NC(=O)CCC1CC(OC(=O)NCc2ccc3c(c2)OCO3)CC2(CCCC(COC(=O)NCc3cccc(C(F)(F)F)c3)O2)O1` (stereo not given in full), the composite z-score in [1] was -0.0362; in [6], 0.634; in assay [7] it was 0.0852; in the assay with Torsin-1A (Homo sapiens) [8] it was 0.703; with Torsin-1A (Homo sapiens) [9] it was 0.279; in [10], 1.28. Also, the z-score was -0.109 (inactive) in [2], -0.0589 (inactive) in assay [3], -0.794 (inactive) in assay [4] and -0.631 (inactive) in [5].
For `COC(=O)CC=C[C@@H](C)[C@@H](C=NOCC[C@@H]1C=C[C@H](OC(C)=O)[C@@H](COC(C)=O)O1)OC`, the composite z-score is 0.38 in [1]; -0.227 in assay [6]; 0.0565 in assay [7]; 0.563 with Torsin-1A (Homo sapiens) [8]; 0.359 with Torsin-1A (Homo sapiens) [9]; 0.19 in [10]. Moreover, the z-score in [2] was 0.309 (inactive); in assay [3] it was 0.711 (inactive); in assay [4], -0.557 (inactive); in [5], 0.0921 (inactive).
Turning to `O=C1C[C@@H](O)[C@@H](O)[C@@H]2[C@@H]3C(=O)N(C[C@@H]4CCCO4)C(=O)[C@@H]3CC[C@@H]12`, the composite z-score in assay [1] was determined as 0.191; in assay [6], 0.622; in [7] it was 0.0956; in the assay with Torsin-1A (Homo sapiens) [8] it was 0.232; with Torsin-1A (Homo sapiens) [9], 0.206; in [10], 0.678. In addition, the z-score in assay [2] is 0.149 (inactive); in assay [3], -0.213 (inactive); in [4] it was 0.246 (inactive); in assay [5], 0.287 (inactive).
As to `CCOC(=O)NN=C1C[C@@H](O)[C@@H](O)[C@@H]2[C@@H]3C(=O)N(C(C)(C)C)C(=O)[C@@H]3CC[C@H]12`, the composite z-score in [1] turned out to be 0.138; in assay [6], 0.344; in assay [7], 0.0427; in the assay with Torsin-1A (Homo sapiens) [8] it was 0.446; with Torsin-1A (Homo sapiens) [9], 0.307; in [10], 0.187. Also, the z-score was -0.0395 (inactive) in [2], 0.655 (inactive) in assay [3], -0.295 (inactive) in assay [4] and 0.269 (inactive) in [5].
Consider `CON=C[C@@H](NS(=O)(=O)c1ccc(C)cc1)[C@H](C)C=CCC(=O)OC`, for which the composite z-score in assay [1] was 0.0181; in assay [6], 0.188; in assay [7], -0.128; with Torsin-1A (Homo sapiens) [8], 0.379; with Torsin-1A (Homo sapiens) [9] it was -0.199; in [10] it was 0.779. The z-score in [2] was 0.319 (inactive); in assay [3] it was -0.357 (inactive); in assay [4], 0.173 (inactive); in [5], -0.196 (inactive).
Turning to `COC(=O)[C@H](C)NC(=O)CCC1CC(OC(=O)NCc2cccc3ccccc23)CC2(CCCC(COC(=O)NCC(c3ccccc3)c3ccccc3)O2)O1` (stereo not given in full), the composite z-score in [1] is 0.345; in assay [6] it was -0.244; in assay [7], -0.11; in the assay with Torsin-1A (Homo sapiens) [8], 0.113; in the assay with Torsin-1A (Homo sapiens) [9] it was 0.452; in assay [10], 0.759. The z-score in assay [2] was -0.145 (inactive); in assay [3], -0.155 (inactive); in [4] it was -0.437 (inactive); in assay [5], 2.17 (inactive).
Regarding `CC(C)CON=C1C[C@@H](O)[C@@H](O)[C@@H]2[C@@H]3C(=O)N(C(C)(C)C)C(=O)[C@@H]3CC[C@H]12`, the composite z-score in assay [1] was -0.147; in assay [6], -0.312; in [7], -0.125; with Torsin-1A (Homo sapiens) [8], 0.324; with Torsin-1A (Homo sapiens) [9], 0.329; in [10] it was -0.739. Moreover, the z-score is 0.419 (inactive) in assay [2], -0.208 (inactive) in assay [3], -0.116 (inactive) in assay [4] and 0.366 (inactive) in [5].
Regarding `CC(C)CON=C1C[C@@H](O)[C@@H](O)[C@@H]2[C@@H]3C(=O)N(c4cccc(Oc5ccccc5)c4)C(=O)[C@@H]3CC[C@@H]12`, the composite z-score is 0.0462 in [1]; 0.977 in assay [6]; -0.016 in assay [7]; 0.486 with Torsin-1A (Homo sapiens) [8]; 0.181 with Torsin-1A (Homo sapiens) [9]; 1.7 in [10]. The z-score was -1.26 (inactive) in [2], 0.272 (inactive) in [3], -0.11 (inactive) in [4] and 0.0421 (inactive) in assay [5].
`C[C@H]1COC(=O)[C@@H]2CCCN2C(=O)[C@@H](C)COC(=O)[C@H](Cc2ccccc2)NC1=O`: the composite z-score is 0.0398 in [1]; 0.0706 in [6]; -0.045 in assay [7]; 0.146 with Torsin-1A (Homo sapiens) [8]; 0.0507 in the assay with Torsin-1A (Homo sapiens) [9]; 0.515 in assay [10]. Also, the z-score is 0.257 (inactive) in assay [2], -0.0355 (inactive) in [3], -0.468 (inactive) in assay [4] and 0.574 (inactive) in assay [5].
For the compound `CO[C@@H]1C=CCC(=O)N[C@@H](C)C(=O)OC[C@@H](OC)[C@H](C)CCCC(=O)OC[C@H]1C`, the composite z-score in assay [1] was 0.122; in assay [6] it was 0.253; in assay [7], -0.101; with Torsin-1A (Homo sapiens) [8], 3.16; with Torsin-1A (Homo sapiens) [9] it was 2.84; in assay [10] it was 1.71. The z-score in assay [2] is -0.468 (inactive); in [3], -0.499 (inactive); in assay [4], -0.808 (inactive); in assay [5], 0.0561 (inactive).
For `O=C1C=C[C@@H](O)[C@@H]2[C@@H]3C(=O)N(c4ccc(F)cc4F)C(=O)[C@@H]3CC[C@@H]12`, the composite z-score in [1] is 0.15; in assay [6], 0.275; in assay [7] it was -0.123; in the assay with Torsin-1A (Homo sapiens) [8] it was 1.15; with Torsin-1A (Homo sapiens) [9] it was 0.629; in assay [10] it was 0.93. For the same compound, the z-score was -1.18 (inactive) in assay [2], 0.0333 (inactive) in assay [3], 0.332 (inactive) in assay [4] and 0.41 (inactive) in assay [5].
With `CCC1=NOC(CCC2CC(OC(=O)NCc3cccc4c3OCO4)CC3(CCCC(COC(=O)NCCc4ccccc4OC)O3)O2)C1` (stereo not given), the composite z-score is 0.196 in assay [1]; 0.72 in assay [6]; -0.152 in assay [7]; -0.0106 in the assay with Torsin-1A (Homo sapiens) [8]; 0.778 in the assay with Torsin-1A (Homo sapiens) [9]; 0.157 in [10]. Moreover, the z-score in assay [2] is -0.491 (inactive); in assay [3] it was 0.249 (inactive); in [4] it was 1.46 (inactive); in assay [5], 0.214 (inactive).
In the case of `CCN1C(=O)[C@H]2[C@H]3[C@H](O)[C@H](O)CC(=NOCC(C)C)[C@@H]3CC[C@H]2C1=O`, the composite z-score in assay [1] is -0.111; in [6], 0.017; in assay [7] it was 0.038; in the assay with Torsin-1A (Homo sapiens) [8], 0.729; with Torsin-1A (Homo sapiens) [9] it was 0.634; in assay [10], 1.31. Further, the z-score in assay [2] is -0.101 (inactive); in assay [3] it was 0.258 (inactive); in assay [4] it was -0.929 (inactive); in assay [5], -0.2 (inactive).

The values above are taken from PubChem BioAssay.
